This note sets out measurements from PubChem BioAssay (EPA / NIEHS).

The structures appear in SMILES notation. Inconclusive results are not listed. Some compounds were tested as several samples or in several runs, with calls that do not always agree. The source made the active and inactive calls. The calls were made as follows: active = hit-call score of the fitted dose curve at least 0.9, where 1 is the maximum; inconclusive = response in the unintended direction; inactive = score below 0.9.

Sequence of Cellular tumor antigen p53 (Homo sapiens) (P04637 whole entry, looked up, the tested form may be a part): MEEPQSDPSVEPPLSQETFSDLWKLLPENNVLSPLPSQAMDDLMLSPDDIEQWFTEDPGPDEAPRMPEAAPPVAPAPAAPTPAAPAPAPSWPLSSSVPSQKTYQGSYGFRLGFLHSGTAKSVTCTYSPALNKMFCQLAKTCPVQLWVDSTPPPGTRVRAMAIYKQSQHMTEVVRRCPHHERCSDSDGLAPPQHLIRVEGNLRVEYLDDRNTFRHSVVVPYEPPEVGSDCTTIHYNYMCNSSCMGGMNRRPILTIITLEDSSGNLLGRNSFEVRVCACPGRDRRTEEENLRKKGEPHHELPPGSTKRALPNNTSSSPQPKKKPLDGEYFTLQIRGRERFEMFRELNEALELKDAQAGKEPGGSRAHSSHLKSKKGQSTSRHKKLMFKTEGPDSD

The assay has as its target Cellular tumor antigen p53 (Homo sapiens) (UniProt P04637). In words: TOX21_p53_BLA_p3_ratio: Tox21 HCT-116 p53 Agonism Beta-lactamase Assay, Ratio, Phase 3 (AID 2283596). An excerpt:
TOX21_p53_BLA_p3 is a cell-based, single-readout assay that uses HCT116, a human intestinal cell line, […] in a 1536-well plate.TOX21_p53_BLA_p3_ratio is an assay readout measuring reporter gene via receptor activity and designed using inducible reporter (beta lactamase induction) detected with GAL4 b-lactamase reporter gene. The signal is derived from the ratio of cleaved (ch2) to uncleaved (ch1) reporter gene substrate used as the measure of target activity.Data from the assay component TOX21_p53_BLA_p3_ratio was analyzed into 1 assay endpoint. This assay endpoint, TOX21_p53_BLA_p3_ratio, was analyzed in the positive analysis fitting direction relative to DMSO as the negative control and baseline of activity. Using a type of inducible reporter, gain-of-signal activity can be used to understand changes in the reporter gene as they relate to the gene TP53. Furthermore, this assay endpoint can be referred to as a primary readout, because this assay has produced multiple assay endpoints where this ratio serves a reporter gene function to understand target activity. To generalize the intended target to other relatable targets, this assay endpoint is annotated to the DNA binding intended target family, where the subfamily is tumor suppressor.
Thawing Method: Place 14 mL of pre-warmed thaw medium into a 15 mL of conical tub. Remove the vial of cells to be thawed from liquid nitrogen and thaw rapidly by placing at 37C in a water bath with gentle agitation for 1-2 minutes. Decontaminate the vial by wiping with 70% ethanol before opening in a biological safety cabinet. Transfer the vial contents drop-wise into 14 mL of thaw medium in a sterile 15-mL conical tub. Centrifuge cells at 900 rpm for 4 minutes and resuspend in thaw medium. Transfer contents to the T75 tissue culture flask containing Thaw Medium and place flask in a humidified 37C/5% CO2 incubator. Switch to growth medium at first passage.Propagation Method: Aspirate medium, rinse once in DPBS, add 0.25% Trypsin/EDTA and swirl to coat the cell evenly. Add an equal volume of Growth Medium to inactivate Trypsin after 2-3 minutes incubation at 37C. Centrifuge cells at 900 rpm for 4 minutes and resuspend in growth medium. Cell should be passage or fed at least twice a week.Assay Protocol: Harvest cells from culture in growth medium and resuspend in assay medium. 2.2 Dispense 4000 cells/5 uL/well into 1536-well black/clear bottom plates using a Multidrop dispenser. After the cells were incubated at 37C for 5 hours, 23 nL of compounds dissolved in DMSO were transferred to the assay plate by a PinTool resulting in a 217-fold dilution. Incubate the plates for 16 hours at 37C, 5% CO2. Add 1 uL of 6X LiveBLAzer FRET B/G (CCF4-AM) Substrate Mixture to each well using a BioRAPTR dispenser and incubate the plates at room temperature for 2 hours. Measure fluorescence intensity at 460 and 530 nm emission and 405 nm excitation by an Envision detector. Data is expressed as the ratio of 460nm/530nm emissions. Add 4 uL of Cell-titer Glo to each well using BioRAPTR and incubate the plates at room temperature for 2 hours. Measure fluorescence intensity by a VewLux plate reader.
Turning to `CCCCOCCOCCO`, the outcome was inactive.

As to `CC/C=C\C#N`, the outcome was inactive. On the same count and under the same terms, the result for `CCO[Si](CC)(OCC)OCC` reads “inactive”; that for `CC(=O)CCc1ccc(O)cc1`, “inactive”. Same read-out and setting: in the case of `CC(C)Cc1ccc(C(C)C(=O)O)cc1` (stereo not given) it was “inactive”. Still for that read-out and setting: the result for `CCC(C)COC(=O)CC(C)C` (stereo not given) reads “inactive”. On to `CC(C)COC(=O)c1ccccc1O`, for which the result was inactive.

Regarding `C=C(C)C(N)=O`, the outcome was inactive.

`CCCCCCC(C)O` (stereo not given): the result was inactive.

For `COc1ccc2[nH]cc(CCNC(C)=O)c2c1`, the outcome was inactive. With `c1ccc2scnc2c1`, the result was inactive. On to `CCC(C)(C)C1CCC(OC)CC1` (stereo not given), for which the result was inactive. For the compound `NC(N)=S`, the outcome was inactive. Still for that read-out and setting: in the case of `C[Si]1(C)N[Si](C)(C)N[Si](C)(C)N1` it was “inactive”; in that of `CC(C)(O)CCc1ccccc1`, “inactive”. Regarding `O=C(Nc1cccc(Cl)c1)OCC#CCCl`, the concentration at half-maximal activity (AC50) (commonly the concentration giving half of the maximal activity seen) was 13.4 µM (active). On to `NCCN1CCNCC1`, for which the result was inactive.

Consider `CCCCCC1C(=O)CCC1CC(=O)OC` (stereo not given), for which the result was inactive. On the same count and under the same terms, the result for `C=C(C)C(=O)OCCN(C)C` reads “inactive”; that for `O=C(O)c1cc(C(=O)O)c(C(=O)O)cc1C(=O)O`, “inactive”. On to `O=S1(=O)CC(Cl)(Cl)C(Cl)(Cl)C1`, for which the AC50 was 47.6 µM (active). As for `C[C@H](CCC(=O)O)[C@H]1CC[C@H]2[C@@H]3CC[C@@H]4C[C@H](O)CC[C@]4(C)[C@H]3CC[C@]12C`, the AC50 is 31.1 µM (active) and the result was inactive.

For the compound `CC1=CC(=O)[C@H]2C[C@@H]1C2(C)C`, the outcome was inactive. Consider `CC(=O)C1=C(C)[C@@H]2C[C@@]3(C1)[C@H](C)CC[C@H]3C2(C)C`, for which the outcome was inactive. On the same count and under the same terms, in the case of `CC1(C)CC(=O)CC(C)(C)N1` it was “inactive”. The same measure, in the same setting: in the case of `NCCCOCCOCCOCCCN` it was “inactive”; in that of `CCCCCCC(O)CCOC(C)=O` (stereo not given), “inactive”. The same measure, in the same setting: the result for `C=CC(=O)OCCCCCC` reads “inactive”; that for `COc1ccc(OC)cc1`, “inactive”. In the case of `CC(C)C(=O)OCC=Cc1ccccc1`, the outcome was inactive. Still for that read-out and setting: in the case of `c1ccc(Cc2ccccc2)cc1` it was “inactive”; in that of `CCCCOCCOC(=O)c1ccccc1C(=O)OCCOCCCC`, “inactive”.

`CC(=O)Nc1cc(S(=O)(=O)O)cc2cc(S(=O)(=O)O)c(N=Nc3ccccc3)c(O)c12`: the outcome was inactive. The same measure, in the same setting: the result for `C=C(C)C(=O)OCCC[Si](OC)(OC)OC` reads “inactive”. Turning to `CC/C(=C(\c1ccccc1)c1ccc(OCCN(C)C)cc1)c1ccccc1`, the AC50 was 86.9 µM (active) [middle of 4 runs] and the outcome was inactive. Take `CCCCCCCCCO`: the result was inactive. Turning to `CCCCC/C=C\C=C\C(=O)OCC`, the outcome was inactive. On the same count and under the same terms, the result for `CC(CO)c1ccccc1` (stereo not given) reads “inactive”.
